# ± gives the standard deviation of the averaged measurements.
# Experiments:
# Assay in all cases: cell viability (% of vehicle); higher = less cytotoxic
# Details in all cases: 10 µM; 72 h
# HCI01 = test system: HCI01 (cells of a triple-negative basal-like breast cancer xenograft)
# HCI03 = test system: HCI03 (cells of an ER-positive luminal breast cancer xenograft)
# HCI09 = test system: HCI09 (cells of a triple-negative luminal androgen receptor type breast cancer xenograft)
# HCI11 = test system: HCI11 (cells of an ER-positive luminal breast cancer xenograft)
# HCI16 = test system: HCI16 (cells of a triple-negative basal-like breast cancer xenograft)
# UCD52 = test system: UCD52 (cells of a triple-negative basal-like breast cancer xenograft)
# WHIM2 = test system: WHIM2 (cells of a triple-negative basal-like breast cancer xenograft)
# WHIM30 = test system: WHIM30 (cells of a triple-negative basal-like breast cancer xenograft)
# HCI13 = test system: HCI13 (cells of an ER-positive luminal breast cancer xenograft)
# 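Note: PDX cells carrying CMV promoter-driven luciferase, viability read as total photon flux per second by IVIS imaging following D-luciferin, vehicle control 0.1% DMSO.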
SMILES,cell viability (HCI01),cell viability (HCI03),cell viability (HCI09),cell viability (HCI11),cell viability (HCI16),cell viability (UCD52),cell viability (WHIM2),cell viability (WHIM30),cell viability (HCI13)
CCCc1nc(C(C)(C)O)c(C(=O)O)n1Cc1ccc(-c2ccccc2-c2nn[nH]n2)cc1 [Olmesartan],117 ± 4,121,130 ± 18,113,136,121 ± 15,91.2 ± 3.6,154 ± 25,–
CCN(CC)CC#CCOC(=O)C(O)(c1ccccc1)C1CCCCC1.Cl (configuration not stated) [Oxybutynin chloride],175 ± 51,170,139 ± 59,140,178,109 ± 10,166 ± 20,85.9 ± 14,–
CCC(=O)OC1(C(=O)CCl)C(C)CC2C3CCC4=CC(=O)C=CC4(C)C3(F)C(O)CC21C (configuration not stated) [Clobetasol propionate],116 ± 22,125,116 ± 54,132,196,142 ± 10,91 ± 25,–,–
C=CCNC1=C2CC(C)CC(OC)C(O)C(C)C=C(C)C(OC(N)=O)C(OC)C=CC=C(C)C(=O)NC(=CC1=O)C2=O (configuration not stated),105 ± 37,57.1,26.7 ± 0.77,72.5,106,91.6 ± 5.4,63.25 ± 0.14,85.1 ± 8.4,–
NS(=O)(=O)c1cc2c(cc1Cl)NCNS2(=O)=O [Hydrochlorothiazide],95 ± 30,106,134 ± 72,92.7,177,105 ± 3,101 ± 3.8,139 ± 11,–
O=C(Nc1cccc2c(=O)cc(-c3nn[nH]n3)oc12)c1ccc(OCCCCc2ccccc2)cc1 [Pranlukast],96.3 ± 9.7,97.5,64 ± 5.3,101,147,102 ± 2.1,65.3 ± 11,152 ± 11,–
COc1ccccc1OCC(O)CO (configuration not stated) [Guaifensin],108 ± 4.8,131,112 ± 21,102,117,91.7 ± 1,95 ± 18,141 ± 10,–
Nc1nnc(-c2cccc(Cl)c2Cl)c(N)n1 [Lamotrigine],95 ± 12,155,134 ± 32,89.9,128,112 ± 15,96.1 ± 13,175 ± 4.1,–
C[C@@H]1C[C@H]2[C@H]3CCC4=CC(=O)C=C[C@]4(C)[C@@]3(F)[C@@H](O)C[C@]2(C)[C@@]1(O)C(=O)CO [Dexamethasone (DHAP)],128 ± 28,138,148 ± 54,114,180,168.4 ± 1.4,83.4 ± 20,189 ± 29,–
CC(C)Cn1cnc2c(N)nc3ccccc3c21 [Imiquimod],92.9 ± 12,109,72.71 ± 0.55,42.7,–,76.7 ± 1.4,115 ± 14,116 ± 8,91 ± 20
Cc1cc(Nc2cc(CN3CCOCC3)c3nc(C)c(Cc4ccc(Cl)cc4F)n3n2)n[nH]1,142 ± 56,116,64.3 ± 15,196,199,103 ± 19,–,–,–
CC(C)c1cc(C(=O)N2Cc3ccc(CN4CCN(C)CC4)cc3C2)c(O)cc1O,116 ± 49,43.7,25.4 ± 3.1,124,109,77.1 ± 2.9,75.3 ± 3.1,176 ± 25,–
CCCN(CCC)S(=O)(=O)c1ccc(C(=O)O)cc1 [Probenecid],102 ± 37,142,125 ± 6.3,94.6,145,113 ± 6.4,92.7 ± 6.9,155 ± 8.7,–
CC(C)(C#N)c1cc(Cn2cncn2)cc(C(C)(C)C#N)c1 [Anastrozole],160 ± 20,149,108 ± 23,120,120,111 ± 11,132 ± 22,124.2 ± 0.85,–
C#CC1(O)CCC2C3CCC4=CC(=O)CCC4C3CCC21CC (configuration not stated) [Levonorgestrel],88.7 ± 25,127,100 ± 12,88.5,121,83.6 ± 6.9,91.5 ± 9.7,155 ± 2.3,–
C#CC1(O)CCC2C3CCC4=CC(=O)CCC4C3CCC21C (configuration not stated) [Norethindrone],91.4 ± 26,134,93.6 ± 6.6,97.8,128,93.3 ± 11,93.1 ± 21,–,–
CC12CCC3c4ccc(O)cc4CCC3C1CCC2=O (configuration not stated) [Estrone],99.5 ± 6.1,112,97.3 ± 9.7,102,89.5,87.3 ± 6.6,113 ± 22,153 ± 14,–
Cl.O=C(CCCN1CCC(O)(c2ccc(Cl)cc2)CC1)c1ccc(F)cc1 [Haloperidol hydrochloride],114 ± 14,99.6,103 ± 31,106,127,63.4 ± 4.9,114 ± 6.5,60.2 ± 8.8,–
CC(NCCc1ccc(O)cc1)C(O)c1ccc(O)cc1.Cl (configuration not stated) [Ritodrine HCl],111 ± 11,116,101 ± 21,106,111,86.3 ± 4.5,97.8 ± 37,111 ± 4.8,–
O=C(NS(=O)(=O)c1ccc(Br)s1)c1ccc(Cl)cc1Cl [Tasisulam],183 ± 32,126,84.1 ± 17,148,–,115 ± 25,167 ± 16,172 ± 15,158 ± 6
Cl.N=C(N=C(N)N)N1CCOCC1 [Moroxydine HCl],91.5 ± 36,114,92.5 ± 3.5,89.2,138,87.98 ± 0.46,70.25 ± 0.58,164.7 ± 0.024,–
C#C[C@]1(O)CC[C@H]2[C@@H]3CCC4=CC(=O)CC[C@@H]4[C@H]3C(=C)C[C@@]21CC [Etonogestrel],109 ± 47,135,102 ± 13,86.3,145,116 ± 14,112 ± 30,146 ± 16,–

# Source: the supplement of paper PMC6992640
